Test results published in PubChem BioAssay (EPA / NIEHS).
Values joined by “and” are separate entries in the source; they are usually repeats but may differ in a detail not shown here. Identical values can stand only once. Where a structure was tested more than once in an assay, its records may differ in their call. Active and inactive are the calls of the source. The calls were made as follows: active = hit-call score of the fitted dose curve at least 0.9, where 1 is the maximum; inactive = score below 0.9.

Key:
[1] = APR_HepG2_NuclearSize_72hr: Apredica 72-hour HepG2 Assay for Nuclear Size (AID 2282925); settings: high-content imaging, actives raise or lower the signal
In short: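 Nuclear size was read by high-content imaging of Hoechst 33342 stain after formaldehyde fixation. Compounds ran 72 h on HepG2 at 0.39 to 200 uM, with final DMSO 0.5% v/v. Curves fitted both directions relative to DMSO control.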

[2] = ATG_CRE_CIS: Attagene CIS-FACTORIAL HepG2 Assay for human cAMP Responsive Element (CRE) binding protein 3 (AID 2282926); settings: HepG2 CRE cis-reporter, Attagene multiplexed mRNA; actives raise or lower the signal
In short: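 Liver-derived HepG2, transfected with a CRE-containing reporter panel, exposed 24 h; transcript levels sized and quantified by capillary electrophoresis of labelled amplicons; signal changes either way referenced to vehicle.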

[3] = biological target: CCAAT/enhancer-binding protein beta (Homo sapiens) (UniProt P17676); assay: ATG_C_EBP_CIS: Attagene CIS-FACTORIAL HepG2 Assay for human CCAAT/Enhancer Binding Protein (C/EBP) beta (AID 2282927); settings: HepG2 Attagene cis-factorial transcription factor reporter; actives raise or lower the signal
Sequence of CCAAT/enhancer-binding protein beta (Homo sapiens) (P17676 whole entry, looked up): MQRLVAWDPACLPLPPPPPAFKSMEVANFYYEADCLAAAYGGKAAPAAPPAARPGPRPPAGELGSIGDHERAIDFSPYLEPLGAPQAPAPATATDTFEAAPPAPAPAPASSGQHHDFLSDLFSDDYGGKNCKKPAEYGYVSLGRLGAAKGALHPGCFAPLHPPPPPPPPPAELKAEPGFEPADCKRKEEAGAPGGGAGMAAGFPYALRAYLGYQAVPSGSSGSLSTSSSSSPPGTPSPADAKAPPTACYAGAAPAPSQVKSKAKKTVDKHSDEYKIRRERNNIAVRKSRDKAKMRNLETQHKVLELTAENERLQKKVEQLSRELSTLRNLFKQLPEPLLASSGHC
In short: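 Changes in reporter mRNA, rather than exogenous chimeric receptor activity, reflect native C/EBP signalling in transfected HepG2 cells dosed for 24 h; transcripts are detected by RT-PCR and capillary electrophoresis.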

[4] = ATG_CMV_CIS: Attagene CIS-FACTORIAL HepG2 Assay for human CMV (Internal Marker) (AID 2282928); settings: HepG2 CMV promoter reporter, transcription factor profiling; actives raise or lower the signal;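 also: endpoint acts as a background internal control marker rather than a target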
In short: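 Reporter transcripts from transfected HepG2 cells are isolated after 24 h of chemical dosing, reverse-transcribed and amplified. Fragments labeled with 6-FAM are cut with HpaI and quantified by capillary electrophoresis; DMSO defines baseline.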

[5] = ATG_DR4_LXR_CIS: Attagene CIS-FACTORIAL HepG2 Assay for human Liver X Receptor (LXR), DR4 submotif (AID 2282929); settings: HepG2 Attagene DR4 cis-reporter, mRNA transcription; actives raise or lower the signal
In short: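 Total RNA from 24 h-treated, MRTU-transfected HepG2 cells underwent reverse transcription, PCR, fluorescent primer extension and restriction digestion before capillary electrophoresis. Both increases and decreases in reporter signal were fitted against DMSO.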

[6] = biological target: Aryl hydrocarbon receptor (Homo sapiens) (UniProt P35869); assay: ATG_Ahr_CIS: Attagene CIS-FACTORIAL HepG2 Assay for human Aryl Hydrocarbon Receptor (Ahr) (AID 2282930); settings: HepG2 AhR cis-factorial reporter transcription; actives raise or lower the signal
Sequence of Aryl hydrocarbon receptor (Homo sapiens) (P35869 whole entry, looked up): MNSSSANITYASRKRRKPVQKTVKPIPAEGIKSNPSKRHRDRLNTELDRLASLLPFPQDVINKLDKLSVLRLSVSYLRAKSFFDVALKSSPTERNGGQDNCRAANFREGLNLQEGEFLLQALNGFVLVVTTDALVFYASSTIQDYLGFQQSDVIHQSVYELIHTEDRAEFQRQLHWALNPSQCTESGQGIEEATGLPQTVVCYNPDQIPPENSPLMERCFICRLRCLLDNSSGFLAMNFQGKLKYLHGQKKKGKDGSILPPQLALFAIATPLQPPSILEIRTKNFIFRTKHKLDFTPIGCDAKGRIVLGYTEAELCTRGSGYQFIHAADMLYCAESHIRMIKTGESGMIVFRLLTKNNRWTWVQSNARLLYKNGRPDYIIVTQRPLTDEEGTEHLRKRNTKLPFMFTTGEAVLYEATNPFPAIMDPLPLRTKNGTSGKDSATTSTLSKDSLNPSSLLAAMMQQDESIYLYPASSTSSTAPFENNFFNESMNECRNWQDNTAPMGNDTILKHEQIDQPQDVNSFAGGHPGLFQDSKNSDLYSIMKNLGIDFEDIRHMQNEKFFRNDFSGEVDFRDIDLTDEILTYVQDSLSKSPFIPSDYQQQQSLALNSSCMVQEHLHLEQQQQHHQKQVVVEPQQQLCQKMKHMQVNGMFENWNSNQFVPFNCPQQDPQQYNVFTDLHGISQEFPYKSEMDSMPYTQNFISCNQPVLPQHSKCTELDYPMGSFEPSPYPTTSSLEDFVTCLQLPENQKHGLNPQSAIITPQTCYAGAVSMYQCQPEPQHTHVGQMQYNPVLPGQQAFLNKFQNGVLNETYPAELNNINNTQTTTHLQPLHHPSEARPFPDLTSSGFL
In short: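 HepG2, transient MRTU (cis) transfection, 24 h exposure. RNA → cDNA → PCR → 6-FAM primer extension → HpaI 2 h 37 C → CE. Fit: bidirectional, DMSO baseline.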

[7] = ATG_AP_2_CIS: Attagene CIS-FACTORIAL HepG2 Assay for human Activator Protein 2 (AP-2) (AID 2282932); settings: HepG2 AP-2 cis-reporter, Attagene transcription factor profiling; actives raise or lower the signal
In short: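 Transiently transfected HepG2 cells are exposed to chemical for 24 h. Reporter transcripts are then measured as fluorescence following RT-PCR and capillary separation, and gain- or loss-of-signal is fitted relative to DMSO.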

[8] = ATG_BRE_CIS: Attagene CIS-FACTORIAL HepG2 Assay for human Bone Morphogenetic Protein (BMP) Response Element (BRE) (AID 2282933); settings: HepG2 BMP response element reporter, Attagene transcription factor profiling; actives raise or lower the signal
In short: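 HepG2 cells transiently transfected with CIS reporter units (endogenous TF activity, BMP response element), dosed 24 h. Reporter mRNA quantified by RT-PCR, fluorescent labelling and capillary electrophoresis; bidirectional fit vs DMSO baseline.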

[9] = ATG_E_Box_CIS: Attagene CIS-FACTORIAL HepG2 Assay for human Enhancer Box (E-box) (AID 2282936); settings: HepG2 E-box cis-reporter transcription, actives raise or lower the signal
In short: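 Fluorescent reporter fragments separated by capillary electrophoresis gave the signal; mRNA came from HepG2 cells transfected with cis-element reporters and treated 24 h. Curves fitted bidirectionally relative to DMSO controls.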

[10] = ATG_M_61_CIS: Attagene CIS-FACTORIAL HepG2 Assay for M61 Transcription Factor (Internal Marker) (AID 2282937); settings: HepG2 Attagene CIS-FACTORIAL M61 internal marker reporter; actives raise or lower the signal
In short: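 Transfect HepG2 with MRTUs; dose 24 h; isolate RNA; reverse-transcribe with DNase I treatment; PCR-amplify, FAM-label and cut with HpaI for 2 h at 37 C; resolve by CE. Bidirectional fitting against DMSO.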

[11] = ATG_EGR_CIS: Attagene CIS-FACTORIAL HepG2 Assay for human Early Growth Response 1 (EGR1) (AID 2282938); settings: HepG2 Attagene CIS-FACTORIAL EGR reporter mRNA; actives raise or lower the signal
In short: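 After a 24 h treatment of transiently transfected HepG2 cells, total RNA was reverse-transcribed and reporter sequences PCR-amplified, labelled and run on capillary electrophoresis. Reporters sit under cis-regulatory promoters sensing endogenous factors.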

[12] = ATG_M_19_CIS: Attagene CIS-FACTORIAL HepG2 Assay for M19 Transcription Factor (Internal Marker) (AID 2282939); settings: HepG2 Attagene CIS-FACTORIAL M19 internal marker reporter; actives raise or lower the signal
In short: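 HepG2 cells transiently transfected with cis-regulated multiplexed reporter units, dosed 24 h. Reporter mRNA quantified by RT-PCR and capillary electrophoresis; internal background marker fitted bidirectionally versus DMSO.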

[13] = biological target: Hepatocyte nuclear factor 3-beta (Homo sapiens) (UniProt Q9Y261); assay: ATG_FoxA2_CIS: Attagene CIS-FACTORIAL HepG2 Assay for human Forkhead box A2 (FOXA2) (AID 2282942); settings: HepG2 cis-reporter transcription factor activity, 24 h; actives raise or lower the signal
Sequence of Hepatocyte nuclear factor 3-beta (Homo sapiens) (Q9Y261 whole entry, looked up): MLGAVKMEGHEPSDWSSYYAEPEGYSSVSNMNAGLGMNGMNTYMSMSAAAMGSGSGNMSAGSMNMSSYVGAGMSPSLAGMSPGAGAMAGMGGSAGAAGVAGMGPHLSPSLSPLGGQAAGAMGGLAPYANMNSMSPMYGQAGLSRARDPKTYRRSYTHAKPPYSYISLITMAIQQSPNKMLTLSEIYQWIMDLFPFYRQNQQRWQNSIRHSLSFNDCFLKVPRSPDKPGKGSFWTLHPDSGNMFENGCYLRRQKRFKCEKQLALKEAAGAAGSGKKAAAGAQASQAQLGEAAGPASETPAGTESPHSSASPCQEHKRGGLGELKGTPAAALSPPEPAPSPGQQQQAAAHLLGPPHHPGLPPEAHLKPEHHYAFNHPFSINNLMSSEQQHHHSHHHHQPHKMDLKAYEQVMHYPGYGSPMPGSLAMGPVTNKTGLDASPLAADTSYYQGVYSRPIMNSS
In short: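 24 h dosing of HepG2 bearing cis-reporter constructs; mRNA readout by RT-PCR/CE fluorescence; bidirectional fit, DMSO baseline.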

[14] = ATG_FoxO_CIS: Attagene CIS-FACTORIAL HepG2 Assay for human Forkhead box O (FoxO) (AID 2282943); settings: HepG2 Attagene cis-reporter, FoxO element, mRNA; actives raise or lower the signal
In short: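 Human hepatoma HepG2 cells carry transiently introduced reporter transcription units controlled by cis promoter elements. Chemical treatment lasted 24 h, and mRNA signal was compared with DMSO.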

[15] = ATG_GATA_CIS: Attagene CIS-FACTORIAL HepG2 Assay for human GATA Binding Protein (AID 2282944); settings: HepG2 GATA cis-element reporter, Attagene multiplex mRNA; actives raise or lower the signal
In short: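 HepG2 cells transiently transfected with multiplexed cis-element reporter units measure endogenous GATA activity; after 24 h compound exposure, reporter mRNA quantified by RT-PCR and capillary electrophoresis. Changes fitted in both directions vs DMSO.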

[16] = biological target: Retinoic acid receptor alpha (Homo sapiens) (UniProt P10276); assay: ATG_DR5_RAR_CIS: Attagene CIS-FACTORIAL HepG2 Assay for human Retinoic Acid Receptor Alpha (RARE), DR5 submotif (AID 2282934); settings: HepG2 Attagene cis-factorial RARE DR5 reporter, mRNA; actives raise or lower the signal;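 as to AC50: reporter responds to endogenous RAR alpha beta and gamma in HepG2 not RARA alone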
Sequence of Retinoic acid receptor alpha (Homo sapiens) (P10276 whole entry, looked up): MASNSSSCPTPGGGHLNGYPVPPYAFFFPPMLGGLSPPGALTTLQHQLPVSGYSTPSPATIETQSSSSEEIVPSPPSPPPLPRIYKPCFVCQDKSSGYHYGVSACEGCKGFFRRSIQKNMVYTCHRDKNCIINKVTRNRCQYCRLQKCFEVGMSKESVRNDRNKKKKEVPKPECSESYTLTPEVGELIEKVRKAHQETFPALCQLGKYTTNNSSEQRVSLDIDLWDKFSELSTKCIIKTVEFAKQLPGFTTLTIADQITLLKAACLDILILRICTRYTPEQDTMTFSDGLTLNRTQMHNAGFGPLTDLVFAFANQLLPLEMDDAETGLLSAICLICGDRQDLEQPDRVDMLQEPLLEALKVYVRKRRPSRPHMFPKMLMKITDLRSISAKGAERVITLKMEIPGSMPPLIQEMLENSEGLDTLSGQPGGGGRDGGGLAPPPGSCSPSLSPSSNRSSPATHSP
In short: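 HepG2, transient cis-reporter transfection, 24 h exposure. mRNA readout: RT-PCR, FAM label, HpaI cut, capillary electrophoresis. DMSO baseline, gain/loss fitting.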

[17] = biological target: Transcription factor E2F1 (Homo sapiens) (UniProt Q01094); assay: ATG_E2F_CIS: Attagene CIS-FACTORIAL HepG2 Assay for human E2F Transcription Factor 1 (AID 2282935); settings: HepG2 Attagene cis-reporter, E2F reporter RNA transcripts; actives raise or lower the signal
Sequence of Transcription factor E2F1 (Homo sapiens) (Q01094 whole entry, looked up): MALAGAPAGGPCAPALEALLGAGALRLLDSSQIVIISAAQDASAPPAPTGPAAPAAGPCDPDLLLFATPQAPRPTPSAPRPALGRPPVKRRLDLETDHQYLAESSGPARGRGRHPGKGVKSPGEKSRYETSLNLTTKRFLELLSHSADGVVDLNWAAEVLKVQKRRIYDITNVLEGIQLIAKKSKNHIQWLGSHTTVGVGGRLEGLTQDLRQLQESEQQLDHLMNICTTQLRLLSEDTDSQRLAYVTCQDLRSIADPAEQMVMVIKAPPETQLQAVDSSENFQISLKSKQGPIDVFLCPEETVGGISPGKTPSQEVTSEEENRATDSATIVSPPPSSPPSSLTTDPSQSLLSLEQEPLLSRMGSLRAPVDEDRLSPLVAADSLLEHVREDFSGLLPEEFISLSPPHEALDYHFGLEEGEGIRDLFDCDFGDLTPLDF
In short: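 Fluorescent RT-PCR products, digested with HpaI for 2 h at 37 C, are separated by capillary electrophoresis. Source RNA comes from transfected HepG2 cultures treated for 24 h.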

[18] = ATG_AP_1_CIS: Attagene CIS-FACTORIAL HepG2 Assay for human Activator Protein 1 (AP-1) (AID 2282931); settings: HepG2 Attagene cis-factorial AP-1 reporter mRNA; actives raise or lower the signal
In short: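 HepG2, transient cis-reporter transfection; 24 h; readout RT-PCR/CE fluorescence; DMSO baseline, gain and loss fitted.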

[19] = ATG_ERE_CIS: Attagene CIS-FACTORIAL HepG2 Assay for Estrogen Response Element (ERE) (AID 2282940); settings: HepG2 ERE cis-reporter, Attagene RNA transcript; actives raise or lower the signal
In short: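 HepG2 cells transiently transfected with multiplexed cis-element reporter units, measuring endogenous transcription factor activity; ERE reporter mRNA quantified after 24 h exposure by RT-PCR, fluorescent labelling, HpaI digestion and capillary electrophoresis. Bidirectional change versus DMSO.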

O=S(=O)(O)C(F)(F)C(F)(F)C(F)(F)C(F)(F)C(F)(F)C(F)(F)C(F)(F)C(F)(F)F
AC50 [1]: 110 µM (active) and 9.67 µM (active) | outcome [1]: inactive | AC50 [2]: 142 µM (active) and 53.4 µM (active) | outcome [2]: inactive | outcome [3]: inactive | AC50 [4]: 61.4 µM (active) and 191 µM (active) and 89.9 µM (active) | outcome [4]: inactive | outcome [5]: inactive | AC50 [6]: 180 µM (active) and 40.3 µM (active) | outcome [6]: inactive | AC50 [7]: 140 µM (active) and 26.8 µM (active) | outcome [7]: inactive | outcome [8]: inactive | AC50 [9]: 134 µM (active) | outcome [9]: inactive | outcome [10]: inactive | AC50 [11]: 102 µM (active) | outcome [11]: inactive | AC50 [12]: 153 µM (active) | outcome [12]: inactive | outcome [13]: inactive | AC50 [14]: 143 µM (active) and 58.9 µM (active) and 223 µM (active) | outcome [14]: inactive | AC50 [15]: 44.4 µM (active) | outcome [15]: inactive

CC(C)(C)C(O)C(Oc1ccc(Cl)cc1)n1cncn1 (centres undefined)
outcome [1]: inactive | AC50 [2]: 5.81 µM (active) | outcome [2]: inactive | AC50 [3]: 7.06 µM (active) | outcome [3]: inactive | outcome [4]: inactive | outcome [5]: inactive | outcome [6]: inactive | outcome [7]: inactive | AC50 [8]: 7.92 µM (active) | outcome [8]: inactive | AC50 [16]: 4.35 µM (active) and 4.55 µM (active) and 7.16 µM (active) | outcome [16]: inactive | outcome [17]: inactive | outcome [9]: inactive | outcome [10]: inactive | outcome [11]: inactive | outcome [12]: inactive | AC50 [13]: 16.9 µM (active) | outcome [13]: inactive | outcome [14]: inactive | outcome [15]: inactive

COC(=O)c1ccccc1S(=O)(=O)NC(=O)Nc1nc(C)nc(OC)n1
outcome [1]: inactive | outcome [2]: inactive | outcome [3]: inactive | outcome [4]: inactive | outcome [6]: inactive | AC50 [18]: 63.1 µM (active) | outcome [18]: inactive | outcome [7]: inactive | AC50 [8]: 27.1 µM (active) | outcome [8]: inactive | outcome [16]: inactive | outcome [9]: inactive | outcome [10]: inactive | outcome [11]: inactive | outcome [12]: inactive | outcome [13]: inactive | AC50 [14]: 75.5 µM (active) | outcome [14]: inactive | outcome [15]: inactive

CCS(=O)(=O)c1cccnc1S(=O)(=O)NC(=O)Nc1nc(OC)cc(OC)n1
outcome [1]: inactive | outcome [2]: inactive | outcome [3]: inactive | outcome [4]: inactive | outcome [5]: inactive | outcome [6]: inactive | outcome [7]: inactive | outcome [8]: inactive | outcome [16]: inactive | outcome [9]: inactive | outcome [10]: inactive | outcome [11]: inactive | outcome [12]: inactive | outcome [13]: inactive | outcome [14]: inactive | outcome [15]: inactive

CCN(CC)C(=O)SCc1ccc(Cl)cc1
outcome [1]: inactive | outcome [2]: inactive | AC50 [3]: 8.69 µM (active) | outcome [4]: inactive | outcome [5]: inactive | outcome [6]: inactive | outcome [7]: inactive | AC50 [8]: 50 µM (active) | outcome [16]: inactive | outcome [9]: inactive | outcome [10]: inactive | AC50 [11]: 23.5 µM (active) | outcome [12]: inactive | outcome [19]: inactive | outcome [13]: inactive | outcome [14]: inactive | outcome [15]: inactive
